The results in this text go back to PubChem BioAssay (NCI).

Test [1] is described as follows: NCI Yeast Anticancer Drug Screen. Data for the rad50 strain (AID 155).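 Also: 0% = growth of vehicle-only cultures of the same strain.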 Conditions: S. cerevisiae rad50 strain growth inhibition; at 50.0 µM; stronger effect = higher value. The gist of the method:
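Cells are treated with compound, grown, and their growth is then scored against vehicle-only cultures of the same repair-deficient yeast strain.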

Test [2] can be described thus: NCI Yeast Anticancer Drug Screen. Data for the mec2-1 strain (AID 157). Conditions: S. cerevisiae mec2-1 strain, at 50.0 µM, stronger effect = higher value. The essentials:
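Cells of the genetically defined mec2-1 yeast strain are incubated with test compound. Inhibition of growth is calculated against vehicle-treated controls.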

Test [3] can be described thus: NCI Yeast Anticancer Drug Screen. Data for the sgs1 mgt1 strain (AID 161).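 Also: 0% = growth of cultures given vehicle only.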 To be noted: S. cerevisiae sgs1 mgt1 strain, at 50.0 µM, stronger effect = higher value. The gist of the method:
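Genetically altered yeast, compound exposure, growth inhibition relative to vehicle.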

Test [4] in a line: NCI Yeast Anticancer Drug Screen. Data for the cln2 rad14 strain (AID 165).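 Also: 0% = growth equal to vehicle treated cultures.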 Conditions: S. cerevisiae cln2 rad14 strain, at 50.0 µM, stronger effect = higher value. The gist of the method: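 The screen exposed genetically defined yeast (cln2 rad14) to test compounds and scored growth inhibition relative to vehicle-treated controls.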
Test [5] in a line: NCI Yeast Anticancer Drug Screen. Data for the bub3 strain (AID 167). Conditions: S. cerevisiae bub3 mutant strain, at 50.0 µM, stronger effect = higher value. The essentials:
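Part of a panel of yeast mutants defective in DNA damage repair or cell cycle regulation. Each strain is grown with compound, and inhibition is calculated relative to solvent-treated cultures.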

A short description of test [6]: NCI Yeast Anticancer Drug Screen. Data for the mlh1 rad18 strain (AID 175). To be noted: S. cerevisiae mlh1 rad18 strain growth inhibition; at 50.0 µM; stronger effect = higher value. The essentials:
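Compound-treated yeast growth, normalised to vehicle controls. Strain bears defined DNA repair mutations.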

The panel holds about 79,000 compounds, 15% with a hit somewhere; the sample as a whole holds those more often. Unmarked numbers belong to inactive results. Activity calls are given as the source filed them. Rule as the data show it: active = growth inhibition above about 70%; inactive = the rest.

For `[O-]c1c[n+](CCCC[n+]2cc([O-])on2)no1`, the growth inhibition in test [1] was -5.4%; in test [2] it was -32.8%; in test [3], -13.3%; in test [4], 3.55%; in test [5], -60.7%; in test [6], -1.95%.

As for `COC(=O)/C=C/c1c(=O)c(C(=O)OC)cn2cnc3nc[nH]c3c12`, the growth inhibition was -14.5% in test [1]; 2.35% in test [2]; -20.6% in test [3]; -13.3% in test [4]; -5.9% in test [5]; -5.8% in test [6].

Regarding `COC(=O)CCc1cccnc1/C=N/O`, the growth inhibition in test [1] was -26.9%; in test [2], -31.8%; in test [3], -11.8%; in test [4] it was 4.7%; in test [5], -11.7%; in test [6] it was -17.4%.

`O=C(O)c1cc(N=Nc2ccc([N+](=O)[O-])cc2S(=O)(=O)O)ccc1O`: the growth inhibition in test [1] was -6%; in test [2], -2.35%; in test [3], 24.3%; in test [4] it was 16.1%; in test [5] it was -19.8%; in test [6], -9.75%.

Turning to `CCOC1C[C@H]2C[C@H]3[C@@H]4CC=C5C[C@@H](OC(C)=O)CC[C@]5(C)[C@H]4CC[C@]3(C)C2=C(C)O1` (some centres not stated), the growth inhibition was 20.9% in test [1]; 12.7% in test [2]; 22.9% in test [3]; 36% in test [4]; 8.05% in test [5]; 20.6% in test [6].

Regarding `CC1(C)CNCC2(C)OCCCOC3(C)CNCC(C)(C)NC(=O)C(C)(CNCC(C)(C)NC3=O)OCCCOC(C)(CNCC(C)(C)NC2=O)C(=O)N1`, the growth inhibition in test [1] is -22.6%; in test [2] it was -21.1%; in test [3], -24.4%; in test [4], 16.1%; in test [5] it was -3.05%; in test [6], -21.7%.

With `Cc1ccc2c(c1)CC1(C2=O)[C@H](c2ccccc2)C2C(=O)c3ccc(C)cc3C2[C@H]1c1ccccc1` (some centres not stated), the growth inhibition in test [1] is -14.8%; in test [2], 13.5%; in test [3] it was -0.15%; in test [4] it was -11.1%; in test [5], 14.6%; in test [6], 9.5%.

For the molecule `Nc1ccc(F)c(Cl)c1`, the growth inhibition is 0.85% in test [1]; -16.4% in test [2]; 10.7% in test [3]; -17.9% in test [4]; -4.25% in test [5]; 14.7% in test [6].

For `CC(=O)NCCCCCC(=O)N(C)C`, the growth inhibition in test [1] was -32.6%; in test [2], -8.45%; in test [3], -16.8%; in test [4], -17.6%; in test [5], -3.3%; in test [6], -5.35%.

Turning to `COc1ccc(CSC(=S)Nc2cc(C)c(C)cc2Br)cc1`, the growth inhibition in test [1] is 96.3% (active); in test [2], 97.5% (active); in test [3] it was 97.7% (active); in test [4], 97.6% (active); in test [5], 96.8% (active); in test [6], 96.8% (active).

Consider `CO[C@H]1C=CO[C@@]2(C)Oc3c(C)c(O)c4c(O)c(c(CN5CCN(C)CC5)c(O)c4c3C2=O)NC(=O)/C(C)=C\C=C[C@H](C)[C@H](O)C(C)[C@@H](O)C(C)[C@H](OC(C)=O)[C@@H]1C` (some centres not stated), for which the growth inhibition in test [1] was -14.5%; in test [2] it was -4.85%; in test [3], -21.1%; in test [4], 54%; in test [5], -36.2%; in test [6], -34.4%.

Turning to `OCC1OC(n2cc3ccccc3n2)C(O)C1O` (configuration not stated), the growth inhibition in test [1] is 3.55%; in test [2] it was 4.85%; in test [3] it was -5.55%; in test [4], -3.8%; in test [5] it was 5.65%; in test [6], -8.45%.

Take `Cc1nn(C(=O)c2ccc(Cl)cc2)c2c1C(c1ccccc1O)SC(N)=N2` (configuration not stated): the growth inhibition in test [1] is -29.9%; in test [2], -47.1%; in test [3] it was -30.1%; in test [4] it was -1.45%; in test [5], -11.5%; in test [6], -25.1%.

Consider `CC1=CC(C)(C)NC(=S)N1c1ccccc1O`, for which the growth inhibition was -0.95% in test [1]; 25.6% in test [2]; 15.3% in test [3]; -16.4% in test [4]; 41.8% in test [5]; 41% in test [6].

For the molecule `O=C(/C=C/c1ccccc1)NC(Cc1ccccc1)C(=O)O` (configuration not stated), the growth inhibition in test [1] was -21%; in test [2], -11.4%; in test [3], -8.25%; in test [4], -5.55%; in test [5] it was -14.1%; in test [6], -12.2%.

On to `O=C1c2ccccc2C(=O)N1[C@@H](Cc1ccccc1)C(=O)n1cccc1CO`, for which the growth inhibition in test [1] was 14.8%; in test [2] it was 21.4%; in test [3], 20.8%; in test [4] it was 25.5%; in test [5], 28.9%; in test [6], 10.9%.

For `CC1Cc2c(cc(N)nc2Br)NC1=O` (configuration not stated), the growth inhibition in test [1] was -10.6%; in test [2], -6.05%; in test [3], 6.95%; in test [4], 19.2%; in test [5] it was 3.35%; in test [6], 10.1%.

Take `CSc1c(C(=O)Nc2ccc(C)cc2)c(N)nn1-c1ccccc1`: the growth inhibition is 20.8% in test [1]; -12.3% in test [2]; 20.4% in test [3]; 12.8% in test [4]; 4.35% in test [5]; 2.7% in test [6].

As to `CCCCCCCCC(=O)c1c(OC)oc(/C=N/NC(N)=S)cc1=O`, the growth inhibition was 83.5% (active) in test [1]; 77.1% (active) in test [2]; 79% (active) in test [3]; 9.55% in test [4]; 86.2% (active) in test [5]; 71.8% (active) in test [6].

Regarding `N#CC(O)CCOCc1ccccc1` (configuration not stated), the growth inhibition in test [1] was 9%; in test [2] it was -10.1%; in test [3], -5.45%; in test [4], -18.9%; in test [5] it was -5%; in test [6], -14.2%.

On to `CCC1SCC(=O)N1c1nncs1` (configuration not stated), for which the growth inhibition is 4.75% in test [1]; 18.9% in test [2]; 4.55% in test [3]; -8.6% in test [4]; 2.75% in test [5]; 2.95% in test [6].

With `Cc1ccc(-c2cc(=O)c3cc(C)c(C)c(C#N)c3o2)cc1`, the growth inhibition in test [1] is -10.2%; in test [2], -5.75%; in test [3], -13.8%; in test [4], -1.7%; in test [5] it was -22.4%; in test [6] it was 6.45%.
